PubChem BioAssay (EPA / NIEHS)
“And” between values parts separate entries of the source, which are not always exact repeats. Equal entries are not always repeated. Inconclusive results are not listed. The source made the active and inactive calls. The calls were made as follows, unless noted: active = hit-call score of the fitted dose curve at least 0.9, where 1 is the maximum; inactive = score below 0.9.

Key:
[1] = molecular target: Retinoic acid receptor RXR-alpha (Homo sapiens) (UniProt P19793); experiment: OT_NURR1_NURR1RXRa_1440: Odyssey Thera (OT) 24-hour HEK293T Protein Complementation Assay for Nurr1/retinoid X receptor (RXR) (AID 2283386; active = hit-call score of the fitted dose curve at least 0.9, where 1 is the maximum)
Method in brief: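 HEK293T cells were dosed with compound and read 24 h later by fluorescence intensity in a protein-fragment complementation format, where Nurr1–RXRα interaction reconstitutes a split reporter. Activity was fitted as gain of signal relative to DMSO baseline.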

[2] = molecular target: Peroxisome proliferator-activated receptor gamma (Homo sapiens) (UniProt P37231); experiment: OT_PPARg_PPARgSRC1_0480: Odyssey Thera (OT) 8-hour Protein-Complementation Assay for Peroxisome Proliferator-activated Receptor Gamma / SRC-1 Co-activator (AID 2283387; active = hit-call score of the fitted dose curve at least 0.9, where 1 is the maximum)
Method in brief: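 Protein-fragment complementation of split Venus YFP reports PPARg/SRC-1 interaction in HEK293T (transfected 48 h before treatment), exposed 8 h. Readout: N/C fluorescence ratio at 488 nm from imaging, Draq5 for segmentation, positive fit relative to DMSO.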

[3] = molecular target: Peroxisome proliferator-activated receptor gamma (Homo sapiens) (UniProt P37231); experiment: OT_PPARg_PPARgSRC1_1440: Odyssey Thera (OT) 24-hour Protein-Complementation Assay for Peroxisome Proliferator-activated Receptor Gamma/ SRC-1 Co-activator (AID 2283388; active = hit-call score of the fitted dose curve at least 0.9, where 1 is the maximum)
Method in brief: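 HEK293T transiently transfected with PPARg/SRC-1 split-Venus YFP fusions 48 h before dosing, then treated 24 h at 37C. Fixed cells imaged; nuclear/cytoplasmic 488 nm fluorescence ratio, gain of signal versus DMSO.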

[4] = CEETOX_H295R_11DCORT: CeeTox H295R High-throughput Steroidogenesis Assay for 11-Deoxycortisol (11DCORT) (AID 2283432); settings: actives raise or lower the signal;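 as to AC50: 11-deoxycortisol secreted into the medium measured by LC-MS/MS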
Method in brief: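 Human adrenal H295R cells were prestimulated with 10 uM forskolin for 48 h, then exposed to test chemical (0.1% DMSO final) for 48 h. Medium 11-deoxycortisol was quantified by MTBE extraction and HPLC-MS/MS; bidirectional fitting relative to DMSO.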

[5] = CEETOX_H295R_OHPREG: CeeTox H295R High-throughput Steroidogenesis Assay for OH-Pregnenolone (OHPREG) (AID 2283434); settings: actives raise or lower the signal
Method in brief: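 H295R cells pre-stimulated 48 h with 10 uM forskolin, then exposed 48 h to chemical in 0.1% DMSO. 17alpha-hydroxypregnenolone in medium quantified by MTBE extraction and HPLC-MS/MS; bidirectional fit versus DMSO, viability checked by MTT.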

[6] = CEETOX_H295R_OHPROG: CeeTox H295R High-throughput Steroidogenesis Assay for OH-Progesterone (OHPROG) (AID 2283435); settings: actives raise or lower the signal
Method in brief: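 H295R human adrenal cells were prestimulated 48 h with 10 uM forskolin, then exposed 48 h to test chemical (0.1% DMSO final). 17alpha-hydroxyprogesterone in medium was measured by HPLC-MS/MS after MTBE extraction; bidirectional fitting vs DMSO.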

[7] = CEETOX_H295R_ANDR: CeeTox H295R High-throughput Steroidogenesis Assay for Androstenedione (ANDR) (AID 2283436); settings: actives raise or lower the signal
Method in brief: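 H295R cells, following OECD 456 with minor changes, exposed to chemicals for 48 h. Androstenedione in the medium was quantified by HPLC-MS/MS after MTBE extraction. Fitting was bidirectional versus DMSO; chemicals were diluted until MTT viability was ≥70%.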

[8] = CEETOX_H295R_CORTIC: CeeTox H295R High-throughput Steroidogenesis Assay for Corticosterone (CORTIC) (AID 2283437); settings: actives raise or lower the signal;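 also: corticosterone secreted into medium quantified by mass spectrometry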
Method in brief: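 H295R adrenal cells prestimulated 48 hours with 10 uM forskolin, then exposed 48 hours to chemical in 0.1% DMSO. Corticosterone in medium measured by HPLC-MS/MS after MTBE extraction; MTT viability in the same wells; bidirectional fit versus DMSO.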

[9] = CEETOX_H295R_CORTISOL: CeeTox H295R High-throughput Steroidogenesis Assay for Cortisol (AID 2283438); settings: actives raise or lower the signal;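 also: cortisol secreted into medium quantified by LC-MS/MS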
Method in brief: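 H295R human adrenal cells were prestimulated 48 h with 10 uM forskolin, then exposed 48 h to test chemical (0.1% DMSO final). Medium cortisol was quantified by HPLC-MS/MS after MTBE extraction; bidirectional fitting relative to DMSO baseline.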

[10] = CEETOX_H295R_DOC: CeeTox H295R High-throughput Steroidogenesis Assay for DOC (AID 2283439); settings: actives raise or lower the signal
Method in brief: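 H295R adrenal cells prestimulated 48 h with 10 uM forskolin, then exposed 48 h to test chemical (0.1% DMSO final). Medium 11-deoxycorticosterone extracted with MTBE, quantified by HPLC-MS/MS; bidirectional fit versus DMSO baseline; MTT viability in same wells.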

[11] = CEETOX_H295R_PROG: CeeTox H295R High-throughput Steroidogenesis Assay for Progesterone (PROG) (AID 2283442); settings: actives raise or lower the signal;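 as to AC50: human H295R adrenal cells primed with 10 µM forskolin before dosing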
Method in brief: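 H295R adrenal cells prestimulated 48 h with 10 uM forskolin, then exposed 48 h to test chemical in 0.1% DMSO. Progesterone in medium quantified by HPLC-MS/MS after MTBE extraction; viability checked by MTT in same wells.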

[12] = read-out: Tumor necrosis factor receptor superfamily member 6 (Homo sapiens) (UniProt P25445); experiment: LTEA_HepaRG_FAS: Life Technologies and Expression Analysis (LTEA) Assay for Fas cell surface death receptor (FAS) using HepaRG (AID 2283447); settings: mRNA level, 48 h; actives raise or lower the signal
Method in brief: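 Differentiated HepaRG cells in serum-free induction medium were exposed 48 h to 8 half-log concentrations up to 100 uM in 0.5% DMSO, in duplicate. FAS mRNA was measured by qRT-PCR normalised to ACTB, GAPDH and POLR2A; bidirectional fit versus DMSO.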

[13] = read-out: Fatty acid synthase (Homo sapiens) (UniProt P49327); experiment: LTEA_HepaRG_FASN: Life Technologies and Expression Analysis (LTEA) Assay for Fatty Acid Synthase (FASN) using HepaRG (AID 2283448); settings: mRNA level, 48 h; actives raise or lower the signal
Method in brief: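 Differentiated human HepaRG cells were exposed for 48 h in serum-free induction medium to eight half-log concentrations up to 100 uM in 0.5% DMSO, in duplicate. FASN mRNA was quantified by TaqMan qRT-PCR, normalized to ACTB/GAPDH/POLR2A, and fitted bidirectionally against DMSO.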

[14] = read-out: Cyclin D2 (CCND2), CCND2 (gene 894); experiment: LTEA_HepaRG_CCND2: Life Technologies and Expression Analysis (LTEA) Assay for Cyclin D2 (CCND2) using HepaRG (AID 2283449); settings: mRNA level, 48 h; actives raise or lower the signal;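 also: CCND2 transcript measured by TaqMan qRT-PCR and normalised to three housekeeping genes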
Method in brief: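 Chemicals in 0.5% DMSO, eight half-log concentrations from 100 uM top, were applied in duplicate for 48 h to human HepaRG cells in serum-free induction medium. CCND2 mRNA by TaqMan qRT-PCR, normalised to ACTB/GAPDH/POLR2A; bidirectional fit versus DMSO.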

[15] = read-out: Cyclin Dependent Kinase Inhibitor 1A (CDKN1A), CDKN1A (gene 1026); experiment: LTEA_HepaRG_CDKN1A: Life Technologies and Expression Analysis (LTEA) Assay for Cyclin Dependent Kinase Inhibitor 1A (CDKN1A) using HepaRG (AID 2283450); settings: mRNA level, 48 h; actives raise or lower the signal
Method in brief: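 Differentiated HepaRG cells in serum-free induction medium, exposed 48 h in duplicate to eight half-log concentrations up to 100 uM in 0.5% DMSO. mRNA measured by TaqMan qRT-PCR, normalized to ACTB, GAPDH, POLR2A; bidirectional fit versus DMSO.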

[16] = read-out: Cyclin D1 (CCND1), CCND1 (gene 595); experiment: LTEA_HepaRG_CCND1: Life Technologies and Expression Analysis (LTEA) Assay for Cyclin D1 (CCND1) using HepaRG (AID 2283451); settings: mRNA level, 48 h; actives raise or lower the signal
Method in brief: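 Differentiated HepaRG cells exposed 48 h in serum-free induction medium to eight half-log concentrations from 100 uM top, 0.5% DMSO, duplicates. CCND1 mRNA measured by Fluidigm TaqMan qRT-PCR, normalised to ACTB, GAPDH, POLR2A; bidirectional fit.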

[17] = read-out: catalase (CAT), CAT (gene 847); experiment: LTEA_HepaRG_CAT: Life Technologies and Expression Analysis (LTEA) Assay for catalase (CAT) using HepaRG (AID 2283452); settings: mRNA level, 48 h; actives raise or lower the signal;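 as to AC50: TaqMan qRT-PCR signal normalized to ACTB GAPDH and POLR2A housekeeping genes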
Method in brief: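 HepaRG cells in serum-free induction medium, 0.5% DMSO vehicle, exposed 48 h in duplicate over 8 half-log concentrations from 100 uM. CAT mRNA measured by qRT-PCR, normalized to ACTB, GAPDH, POLR2A; bidirectional fit versus DMSO.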

[18] = read-out: flavin-containing dimethylaniline monooxygenases 3 (FMO3), FMO3 (gene 2328); experiment: LTEA_HepaRG_FMO3: Life Technologies and Expression Analysis (LTEA) Assay for flavin-containing dimethylaniline monooxygenases 3 (FMO3) using HepaRG (AID 2283453); settings: mRNA level, 48 h; actives raise or lower the signal;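 as to AC50: FMO3 transcript by TaqMan qRT-PCR normalized to ACTB GAPDH and POLR2A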
Method in brief: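 HepaRG, 48 h exposure, 8-pt half-log series from 100 uM, 0.5% DMSO vehicle, duplicates; FMO3 transcript by Fluidigm TaqMan qRT-PCR, housekeeping-normalized; gain/loss fit vs DMSO.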

[19] = CEETOX_H295R_ESTRADIOL: CeeTox H295R High-throughput Steroidogenesis Assay for Estradiol (AID 2283440); settings: actives raise or lower the signal;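 also: estradiol secreted into medium quantified by LC-MS/MS after dansyl derivatisation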
Method in brief: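 H295R cells pre-stimulated 48 h with 10 uM forskolin, then exposed 48 h to chemical in 0.1% DMSO. Medium estradiol quantified by MTBE extraction, dansyl derivatisation and HPLC-MS/MS; bidirectional fit versus DMSO; MTT viability required >/=70%.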

[20] = CEETOX_H295R_ESTRONE: CeeTox H295R High-throughput Steroidogenesis Assay for Estrone (AID 2283441); settings: actives raise or lower the signal;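 also: estrone secreted into medium measured by LC-MS/MS after dansyl derivatization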
Method in brief: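 H295R cells; 48 h forskolin (10 uM) prestimulation; 48 h compound exposure, 0.1% DMSO final. Medium estrone: MTBE extraction, dansyl derivatization, HPLC-MS/MS. Bidirectional fit vs DMSO.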

Measured: AC50

Sequence of Retinoic acid receptor RXR-alpha (Homo sapiens) (P19793 whole entry, looked up, the tested form may be a part): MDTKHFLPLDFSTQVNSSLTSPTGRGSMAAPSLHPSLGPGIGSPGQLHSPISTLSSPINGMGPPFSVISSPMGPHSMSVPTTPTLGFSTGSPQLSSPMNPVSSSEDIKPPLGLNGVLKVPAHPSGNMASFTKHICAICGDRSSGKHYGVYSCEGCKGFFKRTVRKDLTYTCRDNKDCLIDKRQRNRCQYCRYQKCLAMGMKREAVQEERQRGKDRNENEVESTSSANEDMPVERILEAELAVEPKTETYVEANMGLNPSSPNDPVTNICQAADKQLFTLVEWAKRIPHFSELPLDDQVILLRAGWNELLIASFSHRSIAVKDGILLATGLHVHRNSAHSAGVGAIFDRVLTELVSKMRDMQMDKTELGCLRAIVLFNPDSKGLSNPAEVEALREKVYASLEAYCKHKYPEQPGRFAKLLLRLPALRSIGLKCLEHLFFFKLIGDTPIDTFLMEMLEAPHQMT
Sequence of Fatty acid synthase (Homo sapiens) (P49327 whole entry, looked up): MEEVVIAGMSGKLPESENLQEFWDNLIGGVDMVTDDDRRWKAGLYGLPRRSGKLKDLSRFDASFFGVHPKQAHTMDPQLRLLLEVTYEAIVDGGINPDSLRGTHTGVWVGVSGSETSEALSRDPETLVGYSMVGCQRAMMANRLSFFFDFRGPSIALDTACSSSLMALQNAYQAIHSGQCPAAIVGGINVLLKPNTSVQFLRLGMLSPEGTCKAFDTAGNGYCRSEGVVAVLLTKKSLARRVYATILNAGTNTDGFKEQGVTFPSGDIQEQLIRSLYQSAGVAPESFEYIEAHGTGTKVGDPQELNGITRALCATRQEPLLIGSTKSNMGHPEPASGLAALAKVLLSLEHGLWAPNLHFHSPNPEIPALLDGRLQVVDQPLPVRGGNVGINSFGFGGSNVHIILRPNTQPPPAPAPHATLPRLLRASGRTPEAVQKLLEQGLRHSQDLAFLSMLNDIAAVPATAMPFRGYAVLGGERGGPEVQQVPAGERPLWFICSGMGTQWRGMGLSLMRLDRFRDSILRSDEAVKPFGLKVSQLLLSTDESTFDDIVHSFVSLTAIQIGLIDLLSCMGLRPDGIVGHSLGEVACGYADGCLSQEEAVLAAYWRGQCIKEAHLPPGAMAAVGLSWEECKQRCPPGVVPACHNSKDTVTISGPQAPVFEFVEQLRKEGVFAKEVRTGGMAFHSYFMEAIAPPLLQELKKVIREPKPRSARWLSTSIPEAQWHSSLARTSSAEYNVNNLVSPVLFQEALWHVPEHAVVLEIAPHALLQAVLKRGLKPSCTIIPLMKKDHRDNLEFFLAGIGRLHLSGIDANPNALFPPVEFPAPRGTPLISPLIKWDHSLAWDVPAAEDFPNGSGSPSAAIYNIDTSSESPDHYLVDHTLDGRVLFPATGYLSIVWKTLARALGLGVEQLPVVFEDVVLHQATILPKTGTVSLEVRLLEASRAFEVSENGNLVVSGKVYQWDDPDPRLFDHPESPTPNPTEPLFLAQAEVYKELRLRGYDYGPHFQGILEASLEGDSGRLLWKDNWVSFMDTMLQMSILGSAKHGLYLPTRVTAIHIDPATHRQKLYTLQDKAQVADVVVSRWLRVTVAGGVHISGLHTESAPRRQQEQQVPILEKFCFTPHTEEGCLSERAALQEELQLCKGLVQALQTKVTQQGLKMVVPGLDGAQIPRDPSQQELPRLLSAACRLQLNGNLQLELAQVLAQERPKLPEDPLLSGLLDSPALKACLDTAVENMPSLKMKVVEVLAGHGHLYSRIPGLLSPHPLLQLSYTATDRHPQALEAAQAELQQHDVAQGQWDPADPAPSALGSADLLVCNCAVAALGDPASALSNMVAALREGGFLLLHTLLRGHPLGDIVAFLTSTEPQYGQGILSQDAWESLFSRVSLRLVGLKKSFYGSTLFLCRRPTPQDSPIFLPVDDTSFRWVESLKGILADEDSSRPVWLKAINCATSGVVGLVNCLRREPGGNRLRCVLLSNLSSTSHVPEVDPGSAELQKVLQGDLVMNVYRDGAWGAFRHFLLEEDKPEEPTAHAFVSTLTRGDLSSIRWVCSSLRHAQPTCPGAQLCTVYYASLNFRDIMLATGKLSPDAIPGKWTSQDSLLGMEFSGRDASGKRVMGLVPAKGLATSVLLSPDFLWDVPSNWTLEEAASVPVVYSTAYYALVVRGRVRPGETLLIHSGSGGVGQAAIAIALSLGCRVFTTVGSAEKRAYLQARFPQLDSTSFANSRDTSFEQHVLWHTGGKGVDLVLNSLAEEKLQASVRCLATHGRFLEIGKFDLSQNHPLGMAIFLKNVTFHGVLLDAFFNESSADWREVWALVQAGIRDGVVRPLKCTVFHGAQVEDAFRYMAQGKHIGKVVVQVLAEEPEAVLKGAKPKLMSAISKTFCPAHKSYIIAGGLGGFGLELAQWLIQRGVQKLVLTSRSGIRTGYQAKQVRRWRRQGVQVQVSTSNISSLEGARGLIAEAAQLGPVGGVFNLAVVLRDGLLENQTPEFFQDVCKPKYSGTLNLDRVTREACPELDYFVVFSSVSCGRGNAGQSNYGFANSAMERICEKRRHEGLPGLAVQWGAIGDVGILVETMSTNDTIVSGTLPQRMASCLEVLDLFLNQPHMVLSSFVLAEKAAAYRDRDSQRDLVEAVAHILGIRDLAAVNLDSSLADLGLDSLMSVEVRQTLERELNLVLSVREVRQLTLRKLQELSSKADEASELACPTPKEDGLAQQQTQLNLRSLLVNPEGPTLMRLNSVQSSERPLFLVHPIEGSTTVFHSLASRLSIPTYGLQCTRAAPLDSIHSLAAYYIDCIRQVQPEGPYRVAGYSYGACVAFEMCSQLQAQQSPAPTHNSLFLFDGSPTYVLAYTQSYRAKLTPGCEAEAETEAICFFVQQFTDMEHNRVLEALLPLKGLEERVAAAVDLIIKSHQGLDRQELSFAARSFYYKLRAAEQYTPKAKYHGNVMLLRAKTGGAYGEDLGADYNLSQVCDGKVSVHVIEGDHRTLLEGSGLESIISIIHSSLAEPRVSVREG
Sequence of Peroxisome proliferator-activated receptor gamma (Homo sapiens) (P37231 whole entry, looked up, the tested form may be a part): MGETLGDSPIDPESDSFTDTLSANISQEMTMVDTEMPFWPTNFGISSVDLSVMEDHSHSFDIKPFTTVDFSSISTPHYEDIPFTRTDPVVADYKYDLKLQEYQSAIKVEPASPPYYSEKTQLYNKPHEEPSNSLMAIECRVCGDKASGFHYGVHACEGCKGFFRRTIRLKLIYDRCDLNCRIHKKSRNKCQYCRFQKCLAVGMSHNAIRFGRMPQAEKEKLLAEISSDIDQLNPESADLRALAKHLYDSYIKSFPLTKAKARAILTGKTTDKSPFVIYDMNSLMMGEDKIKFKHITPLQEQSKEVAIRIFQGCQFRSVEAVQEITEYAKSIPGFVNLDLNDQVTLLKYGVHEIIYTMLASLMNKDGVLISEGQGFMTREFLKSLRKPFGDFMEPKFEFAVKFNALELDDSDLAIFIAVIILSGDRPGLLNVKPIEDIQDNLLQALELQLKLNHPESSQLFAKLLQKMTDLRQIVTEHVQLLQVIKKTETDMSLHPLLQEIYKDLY

Cc1ccc(O)cc1
not listed: [19] | [20]
inactive: all other assays above

CC[C@H](C)C(=O)O[C@H]1C[C@@H](C)C=C2C=C[C@H](C)[C@H](CC[C@@H]3C[C@@H](O)CC(=O)O3)[C@H]21
active: [4] 2.84 µM | [5] 0.026 µM | [6] 2.96 µM | [8] 0.094 µM | [10] 0.641 µM | [13] 12.1 µM
not listed: [7]
inactive: all other assays above

CC1=CC(=O)CC(C)(C)C1
not listed: [7] | [15] | [19] | [20]
inactive: all other assays above

CNS(=O)(=O)c1cc(C(=O)N2CCC(CCN3C4CCC3CC(n3c(C)nc5ccccc53)C4)(c3cccc(F)c3)CC2)c(Cl)cc1F (configuration not stated)
active: [1] 28.4 µM and 12.1 µM | [6] 2.65 µM | [7] 3.6 µM | [15] 31 µM | [17] 15.6 µM | [18] 24.2 µM
inactive: [2] | [3] | [5] | [11] | [12] | [13] | [14] | [16]

C=CCCCCCCCCC(=O)O
active: [5] 36.5 µM
not listed: [7] | [15]
inactive: all other assays above

Oc1ccc2c(c1)-c1ccccc1C2
active: [4] 40 µM | [5] 33.7 µM | [6] 13.5 µM | [7] 42.3 µM | [8] 11.5 µM | [9] 81.5 µM | [10] 30.3 µM | [11] 30.8 µM
not listed: [14] | [19] | [20]
inactive: all other assays above
